The list is not random: actives were taken first. Their share in the collection is about 4%.
Mtb FBA inh = Mtb fructose-bisphosphate aldolase inhibition; P9WQA3; purified M. tuberculosis FBA, fluorescence read-out; inhibition, % at 1 µM; 360,000 tested, 2.3% active; AID 588726;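 note: 0% = vehicle and 100% = reference inhibitor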
Target sequence (P9WQA3 whole entry, looked up): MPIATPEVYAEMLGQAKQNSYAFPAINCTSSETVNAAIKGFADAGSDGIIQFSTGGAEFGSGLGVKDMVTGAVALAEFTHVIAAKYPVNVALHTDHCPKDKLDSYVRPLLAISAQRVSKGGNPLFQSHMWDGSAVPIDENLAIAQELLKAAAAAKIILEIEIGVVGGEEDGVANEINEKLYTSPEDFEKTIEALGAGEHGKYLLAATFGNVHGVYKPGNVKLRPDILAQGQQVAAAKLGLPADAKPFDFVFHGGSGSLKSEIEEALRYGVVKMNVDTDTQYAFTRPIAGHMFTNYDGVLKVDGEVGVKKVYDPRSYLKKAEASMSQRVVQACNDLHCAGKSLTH
RecA splice inh = Mtb RecA intein splicing inhibition; AID 2221; cell-free RecA intein splicing, fluorescence; P9WHJ3; inhibition, % (test concentration not listed); 290,000 tested, 0.75% active; in the data active = inhibition above about 30%;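 note: 0% = vehicle wells and 100% = reference inhibitor control wells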
GDH-TPI counter-1 = inhibits GDH-TPI coupling enzymes, artifact for Mtb FBA screen | 360,000 tested, 1.2% active | GDH-TPI coupled enzyme counterscreen, NADH absorbance | inhibition, % at 4.8 µM; in the data active = inhibition above about 30%;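 note: 0% = DMSO wells and 100% = wells lacking the enzyme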
Rv3671c protease = inhibits the M. tuberculosis serine protease Rv3671c | inhibition, % at 5.96 µM | 320,000 tested, 0.048% active | AID 2606; in the data active = inhibition above about 38%;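 note: extracellular domain of Rv3671c used as enzyme; 0% = enzyme with DMSO and 100% = no enzyme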
Mtb bLac sens = beta-lactam sensitization of Mtb H37Rv; M. tuberculosis H37Rv growth with meropenem, percent inhibition; inhibition, % at 25 µM; 330,000 tested, 0.27% active; AID 434955; call rule not given here;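 note: growth measured after seven days incubation then overnight dye step; 0% = bacteria only wells and 100% = bacteria with antibiotic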
UGM FP inh = Mtb UDP-galactopyranose mutase inhibition. 320,000 tested, 0.06% active. P9WIQ1. purified UGM, fluorescence polarization probe displacement. inhibition, % at 10 µM; in the data active = inhibition above about 10%, passing the limit was not always enough
Mtb FBA confirm = Mtb FBA inhibition, confirmed. 5,600 tested, 78% active. purified M. tuberculosis FBA, fluorescence read-out. inhibition, % at 1 µM. AID 651616. shares compounds with Mtb FBA inh;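 note: 0% = vehicle wells and 100% = reference inhibitor wells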
GDH-TPI counter-2 = inhibits GDH-TPI coupling enzymes, flagging Mtb FBA hits | AID 652141 | GDH-TPI coupled enzyme counterscreen, fluorescence | 5,600 tested, 81% active | shares compounds with Mtb FBA inh | inhibition, % at 1 µM; in the data active = inhibition above about 10%
GDH-TPI DR = GDH-TPI dose response counter-screen for Mtb FBA; shares compounds with Mtb FBA inh; GDH-TPI coupled enzyme assay, fluorescence, artifact counterscreen; IC50, µM; 170 tested, 79% active; AID 652145; call rule not given here
Active calls of the source: *; ? = inconclusive; . = no result given; + = active, no number. Cut-off read from the data, not from the text of the source, unless noted: active = inhibition above about 27%; inactive = the rest.

SMILES | Mtb FBA inh | RecA splice inh | GDH-TPI counter-1 | Rv3671c protease | Mtb bLac sens | UGM FP inh | Mtb FBA confirm | GDH-TPI counter-2 | others
CCC(C)NC(=S)Nc1ccc2nc(N3CCN(CC)CC3)cc(C)c2c1 (stereo not given) | 14 | -1 | 4 | 3 | -2 | 0 | . | .
COc1ccc(C(=O)CSc2nnc(NC(=O)C3CC(=O)N(c4ccccc4)C3)s2)cc1 (stereo not given) | 5 | -1 | 7 | -30 | 0 | -1 | . | .
Nc1c(C(=O)NCC2CCCO2)c2nc3ccccc3nc2n1Cc1ccco1 (stereo not given) | 86* | -265 | 2 | 1 | 18 | -1 | -3 | -7
Cc1ccc(-c2cc(-c3ccccc3)c(C#N)c(N)n2)o1 | 28* | -51 | 9 | -2 | -4 | 0 | 148* | 125*
COc1ccc(C(=O)/C=C/Nc2ccc([N+](=O)[O-])cc2C)c(OC)c1 | -7 | -3 | 0 | 0 | -7 | 2 | . | .
N#Cc1nc(-c2ccco2)oc1N1CCc2ccccc2C1 | 46* | 3 | 23 | 3 | 8 | 1 | 52* | 39*
CCC1(O)CC(c2ccccc2)=NN1C(=O)c1ccccc1F (stereo not given) | -1 | 1 | -4 | 1 | 38 | 1 | . | .
N#CC(CC(=O)c1ccc(F)cc1)c1ccc2c(c1)OCO2 (stereo not given) | -2 | -2 | -15 | -2 | -6 | -1 | . | .
CCN(C[C@H]1N[C@@](CC)(C(=O)OC)[C@H]2C(=O)N(Cc3ccccc3)C(=O)[C@@H]12)S(=O)(=O)c1ccc(OC(F)(F)F)cc1 | 4 | . | 16 | -5 | 2 | . | . | .
CCN1CC2(COC(=O)c3ccccc3N)CCC(OC)C34C5CC6C(OC)CC(O)(C5C6OC)C(O)(C(OC)C23)C14 (stereo not given) | 36* | -1 | 2 | -3 | -4 | -2 | -3 | -6
Cc1cccc(C(=O)Nc2cccc(C(=O)N/N=C/c3ccccn3)c2)c1 | 48* | 1 | 1 | 4 | -2 | 1 | 6 | -11
CCOC(=O)c1c(C)[nH]c(C)c1S(=O)(=O)NCC(=O)Nc1ccccn1 | 3 | -4 | -4 | -5 | 1 | -1 | . | .
CCC(=O)Nc1nnc(-c2ccncc2)s1 | 43* | . | -3 | 2 | -9 | -2 | 100* | 89*
O=C(CCn1cnc2ccccc2c1=O)Nc1cccc(Cl)c1 | -4 | -5 | -3 | -5 | -7 | -1 | . | .
O=[N+]([O-])c1ccc(N2CCc3ccccc3C2)cc1 | -5 | 10 | 11 | -15 | 14 | 1 | . | .
COc1cc(CCC(=O)NCc2ccc(F)cc2)cc(OC)c1OC | 33* | -2 | 2 | 9 | -7 | 1 | 54* | 47*
COc1ccc(NC(=O)c2ccc(Cl)nc2)cc1S(=O)(=O)N1CCOCC1 | 2 | . | 11 | -2 | -8 | 3 | . | .
COc1ccccc1CNC(=O)C1CCC(CNS(=O)(=O)c2ccc(F)cc2)CC1 (stereo not given) | 6 | 1 | 2 | -6 | -1 | -1 | . | .
CCN(CC)CCCNC(=O)c1cn(CC(C)C)c(=O)c2c1c1ccccc1n2C | 35* | -1 | 7 | 0 | 5 | -3 | 105* | 95*
Cc1nc2c(-c3ccc(F)cc3)c(C)[nH]n2c(=O)c1Cl | 42* | 43* | 24 | 2 | 91 | 1 | 27 | 21*
CC(=O)Nc1ccc2nc(NC(=O)COc3ccccc3C)sc2c1 | 2 | 1 | -4 | -18 | -2 | -1 | . | .
CCCCN(CC)CCCNC(=O)c1cc2c(=O)n(CC)c3ccccc3c2s1 | 79* | 1 | 14 | -9 | 3 | -1 | 6 | -2
N#Cc1ccccc1NC(=O)c1ccc2c(c1)OCCO2 | 2 | -1 | -7 | 1 | 0 | 4 | . | .
CCN(CC)CCCNC(=O)c1cn(CCOC)c(=O)c2c1c1ccccc1n2C | 29* | -1 | 5 | 0 | 8 | 1 | 102* | 96*
O=C(COC(=O)c1ccc[nH]c1=O)NCC12CC3CC(CC(C3)C1)C2 | 4 | . | 14 | 4 | 0 | . | . | .
SMILES | Mtb FBA inh | RecA splice inh | GDH-TPI counter-1 | Rv3671c protease | Mtb bLac sens | UGM FP inh | Mtb FBA confirm | GDH-TPI counter-2 | others
CCCCN(CC)CCNC(=O)c1cc2c(=O)n(CC)c3ccccc3c2s1 | 40* | 0 | 18 | 0 | 3 | -2 | 176* | 116*
CCC(C)NC(=O)c1ccc(NC(=O)C2=C(C)OCCS2)cc1 (stereo not given) | 2 | 4 | -3 | -1 | -2 | 2 | . | .
OCCNc1nc(N2CCN(c3ccccc3)CC2)nc2ccccc12 | 107* | -1 | 13 | -2 | 0 | 0 | + | 177*
CC(C)(C)S(=O)(=O)c1cnc2c(S(=O)(=O)c3ccccc3)cnn2c1N | 2 | 20 | 4 | 9 | -6 | -1 | . | .
CC1(C)Cc2c(cnn2-c2ccccc2)-c2c1c1ccccc1n2CC(O)CBr (stereo not given) | 31* | 8 | 0 | 6 | 92 | 0 | 163* | 107*
CCOC(=O)c1[nH]ncc1CN1CCc2ccc(NC(=O)C3CCCO3)cc2C1 (stereo not given) | 1 | -1 | 6 | 3 | -4 | -3 | . | .
c1ccc2sc(Nc3nc4cc5c(cc4s3)OCO5)nc2c1 | 29* | -5 | 16 | 3 | 87 | -1 | 2 | -3
Cc1ccc(-c2csc3nc4ccc(C(=O)NCCO)cc4c(=O)n23)cc1 | 31* | -50 | 5 | -1 | 7 | -3 | + | +
N#Cc1ccc(COC(=O)CCc2c[nH]c3ccccc23)cc1 | 2 | 6 | 5 | 6 | ? | 0 | . | .
CC(C)CC(N)c1csc(Nc2ccccn2)n1 (stereo not given) | 4 | . | -1 | . | . | . | . | .
O=C(c1cc2cc(Cl)ccc2[nH]1)N1CCN(Cc2ccc3c(c2)OCO3)CC1 | 3 | 13 | 12 | -6 | 99 | -3 | . | .
CCCCCc1nnc(NC(=O)NS(=O)(=O)c2ccc(C)cc2)s1 | 41* | -1 | 2 | 4 | -7 | 0 | 151* | 121*
Cc1cc(C(=O)NNC(=O)c2sccc2C)c(C)o1 | 0 | 4 | -7 | -5 | -3 | 3 | . | .
COc1ccc(C2Nc3ccccc3C(=O)N2C2CCCCC2)cc1 (stereo not given) | 85* | 3 | 1 | -1 | 0 | -1 | 1 | 0
CCOC(=O)c1n[nH]n(-c2cc(Cl)cc(Cl)c2)c1=O | 2 | . | -2 | -1 | 30 | 1 | . | .
CC1(C)CC(=O)c2cc(OCC(=O)O)ccc2O1 | 64* | -21 | 15 | -3 | -5 | 2 | 101* | 75*
O=C(NCc1ccccc1)C1Cc2c(-c3ccc4c(c3)OCO4)ccnc2O1 (stereo not given) | 65* | . | 4 | . | . | . | + | +
CCCc1cc(=O)oc2cc(C)cc(OCC(=O)NCc3ccccn3)c12 | 55* | -1 | 6 | 4 | 4 | 0 | 28* | 32*

Compound activity as filed in PubChem BioAssay.
